# “And” between values parts separate entries of the source, which are not always exact repeats. Equal entries are not always repeated. Where two headings read alike, the source gives them in different places.
# How the values were obtained:
# CAMKK1 = conditions: concentration: 1 μM, replicates: in singlicate; n = 1
# CAMKK2 = conditions: concentration: 1 μM, replicates: in singlicate; n = 1
# CASK = conditions: concentration: 1 μM, replicates: in singlicate, n = 1
# CDC2L1 = tested on: T1, CDC2L1; conditions: concentration: 1 μM, replicates: in singlicate, n = 1
# T1 construct: gene CDK11B
# CDC2L2 = conditions: concentration: 1 μM, replicates: in singlicate, n = 1
# CDC2L5 = tested on: T2, CDC2L5; conditions: concentration: 1 μM, replicates: in singlicate, n = 1
# T2 construct: gene CDK13
# CDK11 = tested on: T3, CDK11; conditions: concentration: 1 μM, replicates: in singlicate, n = 1
# T3 construct: gene CDK19
# CDK2 = conditions: concentration: 1 μM, replicates: in singlicate; n = 1
# CDK3 = conditions: concentration: 1 μM, replicates: in singlicate; n = 1
# CDK4-cyclinD1 = conditions: concentration: 1 μM, replicates: in singlicate, n = 1
# CDK4-cyclinD3 = conditions: concentration: 1 μM, replicates: in singlicate; n = 1
# CDK4 = conditions: concentration: 1 μM, replicates: in singlicate, n = 1
# CDK5 = conditions: concentration: 1 μM, replicates: in singlicate; n = 1
# CDK7 = conditions: concentration: 1 μM, replicates: in singlicate, n = 1
# CDK8 = conditions: concentration: 1 μM, replicates: in singlicate, n = 1
# CDK9 = conditions: concentration: 1 μM, replicates: in singlicate; n = 1
# CDKL1 = conditions: concentration: 1 μM, replicates: in singlicate, n = 1
# CDKL2 = conditions: concentration: 1 μM, replicates: in singlicate, n = 1
# CDKL3 = conditions: concentration: 1 μM, replicates: in singlicate, n = 1
# CDKL5 = conditions: concentration: 1 μM, replicates: in singlicate; n = 1
# 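Further: KINOMEscan kinase panel screen.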
compound,measurement,setting,value
Cc1nnc(-c2ccc3occ(-c4ccc(C(C)O)cc4)c3c2)o1 (centres unmarked),%Inh,CAMKK1,12%
same,%Inh,CAMKK2,14%
same,%Inh,CASK,4%
same,%Inh,CDC2L1,1%
same,%Inh,CDC2L2,4%
same,%Inh,CDC2L5,22%
same,%Inh,CDK11,0%
same,%Inh,CDK2,5%
same,%Inh,CDK3,4%
same,%Inh,CDK4-cyclinD1,0%
same,%Inh,CDK4-cyclinD3,0%
same,%Inh,CDK4,0%
same,%Inh,CDK5,1%
same,%Inh,CDK7,17%
same,%Inh,CDK8,0%
same,%Inh,CDK9,8%
same,%Inh,CDKL1,52%
same,%Inh,CDKL2,0%
same,%Inh,CDKL3,0%
same,%Inh,CDKL5,25%
CCc1ccnc(/C=C/c2n[nH]c3cc(Sc4ccccc4C(=O)NC)ccc23)c1,%Inh,CAMKK1,16%
same,%Inh,CAMKK2,11%
same,%Inh,CASK,34%
same,%Inh,CDC2L1,7%
same,%Inh,CDC2L2,2%
same,%Inh,CDC2L5,0%
same,%Inh,CDK11,0%
same,%Inh,CDK2,3%
same,%Inh,CDK3,0%
same,%Inh,CDK4-cyclinD1,16%
same,%Inh,CDK4-cyclinD3,0%
same,%Inh,CDK4,0%
same,%Inh,CDK5,1%
same,%Inh,CDK7,0%
same,%Inh,CDK8,0%
same,%Inh,CDK9,10%
same,%Inh,CDKL1,3%
same,%Inh,CDKL2,0%
same,%Inh,CDKL3,2%
same,%Inh,CDKL5,12%
Cl.Cl.Cl.Fc1ccc(-c2ncn(C3CCNCC3)c2-c2ccnc(Nc3ccccc3)n2)cc1 [SB-238039],%Inh,CAMKK1,0%
same,%Inh,CAMKK2,0%
same,%Inh,CASK; 1 µM,16% and 0%
same,%Inh,CDC2L1; 1 µM,99.4% and 98.5%
same,%Inh,CDC2L2; 1 µM,99.8% and 98.2%
same,%Inh,CDC2L5; 1 µM,32% and 16%
same,%Inh,CDK11; 1 µM,0% and 2%
same,%Inh,CDK2,0%
same,%Inh,CDK3,0%
same,%Inh,CDK4-cyclinD1; 1 µM,0% and 15%
same,%Inh,CDK4-cyclinD3,0%
same,%Inh,CDK4; 1 µM,18% and 19%
same,%Inh,CDK5,0%
same,%Inh,CDK7; 1 µM,19% and 33%
same,%Inh,CDK8; 1 µM,49% and 19%
same,%Inh,CDK9,0%
same,%Inh,CDKL1; 1 µM,34% and 37%
same,%Inh,CDKL2; 1 µM,0% and 29%
same,%Inh,CDKL3; 1 µM,5% and 15%
same,%Inh,CDKL5,0%
C[C@@H](Oc1cc(-n2cnc3ccc(NC(=O)NC(C)(C)C)cc32)sc1C(N)=O)c1ccccc1Cl [GSK346294],%Inh,CAMKK1,3%
same,%Inh,CAMKK2,24%
same,%Inh,CASK,11%
same,%Inh,CDC2L1,0%
same,%Inh,CDC2L2,13%
same,%Inh,CDC2L5,0%
same,%Inh,CDK11,4%
same,%Inh,CDK2,0%
same,%Inh,CDK3,9%
same,%Inh,CDK4-cyclinD1,8%
same,%Inh,CDK4-cyclinD3,1%
same,%Inh,CDK4,34%
same,%Inh,CDK5,0%
same,%Inh,CDK7,0%
same,%Inh,CDK8,45%
same,%Inh,CDK9,0%
same,%Inh,CDKL1,14%
same,%Inh,CDKL2,5%
same,%Inh,CDKL3,0%
same,%Inh,CDKL5,0%
c1ccc(-c2cc(-c3c[nH]nc3-c3ccccn3)ccn2)cc1 [GW576604],%Inh,CAMKK1,5%
same,%Inh,CAMKK2,24%
same,%Inh,CASK,0%
same,%Inh,CDC2L1,0%
same,%Inh,CDC2L2,16%
same,%Inh,CDC2L5,0%
same,%Inh,CDK11,11%
same,%Inh,CDK2,13%
same,%Inh,CDK3,0%
same,%Inh,CDK4-cyclinD1,0%
same,%Inh,CDK4-cyclinD3,0%
same,%Inh,CDK4,49%
same,%Inh,CDK5,0%
same,%Inh,CDK7,0%
same,%Inh,CDK8,13%
same,%Inh,CDK9,0%
same,%Inh,CDKL1,0%
same,%Inh,CDKL2,0%
same,%Inh,CDKL3,0%
same,%Inh,CDKL5,0%
COc1ccc(S(=O)(=O)NC2CCN(c3cc(C)nc(Nc4cccc(C#N)c4)n3)CC2)cc1.O=C(O)C(F)(F)F [GSK1653539],%Inh,CAMKK1,2%
same,%Inh,CAMKK2,16%
same,%Inh,CASK,0%
same,%Inh,CDC2L1,0%
same,%Inh,CDC2L2,37%
same,%Inh,CDC2L5,0%
same,%Inh,CDK11,0%
same,%Inh,CDK2,0%
same,%Inh,CDK3,0%
same,%Inh,CDK4-cyclinD1,0%
same,%Inh,CDK4-cyclinD3,0%
same,%Inh,CDK4,38%
same,%Inh,CDK5,0%
same,%Inh,CDK7,0%
same,%Inh,CDK8,4%
same,%Inh,CDK9,0%
same,%Inh,CDKL1,15%
same,%Inh,CDKL2,0%
same,%Inh,CDKL3,0%
same,%Inh,CDKL5,0%
O=C(Nc1n[nH]c2cc(-c3cccc(F)c3)ccc12)C1CC1 [SB-735464],%Inh,CAMKK1,18%
same,%Inh,CAMKK2,14%
same,%Inh,CASK,10%
same,%Inh,CDC2L1,2%
same,%Inh,CDC2L2,9%
same,%Inh,CDC2L5,23%
same,%Inh,CDK11,0%
same,%Inh,CDK2,27%
same,%Inh,CDK3,0%
same,%Inh,CDK4-cyclinD1,8%
same,%Inh,CDK4-cyclinD3,7%
same,%Inh,CDK4,44%
same,%Inh,CDK5,3%
same,%Inh,CDK7,0%
same,%Inh,CDK8,0%
same,%Inh,CDK9,0%
same,%Inh,CDKL1,6%
same,%Inh,CDKL2,57%
same,%Inh,CDKL3,28%
same,%Inh,CDKL5,4%
COc1ccc(Nc2nccc(N3CCC(NC(=O)Nc4cccc(C(C)=O)c4)C3)n2)cc1 (centres unmarked) [GSK1379731],%Inh,CAMKK1,0%
same,%Inh,CAMKK2,1%
same,%Inh,CASK,0%
same,%Inh,CDC2L1,0%
same,%Inh,CDC2L2,0%
same,%Inh,CDC2L5,0%
same,%Inh,CDK11,79%
same,%Inh,CDK2,0%
same,%Inh,CDK3,0%
same,%Inh,CDK4-cyclinD1,2%
same,%Inh,CDK4-cyclinD3,0%
same,%Inh,CDK4,8%
same,%Inh,CDK5,0%
same,%Inh,CDK7,0%
same,%Inh,CDK8,61%
same,%Inh,CDK9,0%
same,%Inh,CDKL1,1%
same,%Inh,CDKL2,43%
same,%Inh,CDKL3,0%
same,%Inh,CDKL5,0%
COc1cc(Nc2nccc(N3CCC(NC(=O)c4cccc(NC(C)=O)c4)C3)n2)cc(OC)c1OC (centres unmarked) [GSK1379754],%Inh,CAMKK1,0%
same,%Inh,CAMKK2,11%
same,%Inh,CASK,1%
same,%Inh,CDC2L1,0%
same,%Inh,CDC2L2,2%
same,%Inh,CDC2L5,0%
same,%Inh,CDK11,20%
same,%Inh,CDK2,2%
same,%Inh,CDK3,0%
same,%Inh,CDK4-cyclinD1,0%
same,%Inh,CDK4-cyclinD3,0%
same,%Inh,CDK4,12%
same,%Inh,CDK5,0%
same,%Inh,CDK7,9%
same,%Inh,CDK8,33%
same,%Inh,CDK9,0%
same,%Inh,CDKL1,0%
same,%Inh,CDKL2,22%
same,%Inh,CDKL3,0%
same,%Inh,CDKL5,4%
Cc1cccc(Cn2ccn3c(=O)cc(N4CCOCC4)nc23)c1 [GSK2297542],%Inh,CAMKK1,5%
same,%Inh,CAMKK2,27%
same,%Inh,CASK,20%
same,%Inh,CDC2L1,0%
same,%Inh,CDC2L2,15%
same,%Inh,CDC2L5,0%
same,%Inh,CDK11,0%
same,%Inh,CDK2,8%
same,%Inh,CDK3,20%
same,%Inh,CDK4-cyclinD1,0%
same,%Inh,CDK4-cyclinD3,0%
same,%Inh,CDK4,6%
same,%Inh,CDK5,0%
same,%Inh,CDK7,0%
same,%Inh,CDK8,31%
same,%Inh,CDK9,0%
same,%Inh,CDKL1,20%
same,%Inh,CDKL2,29%
same,%Inh,CDKL3,0%
same,%Inh,CDKL5,0%

# Reference: publication PMC5540273 (PLoS ONE, 2017)
